# In all, about 310,000 compounds went through this assay and about 14,000 (4.5%) showed an effect of 50% or more. Effects have a minus sign here. The sample holds strong results, similar compounds and a random draw of the others, so the mix is not that of the screen.
# Biological target: human ether-à-go-go-related gene (hERG) potassium channel (human, UniProt Q12809)
# Experiment: primary screen, population patch clamp on CHO cells stably expressing hERG; higher = less effect of the substance
# 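Note: peak tail current of the secondary pulse compared with the same well before compound.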
# human ether-à-go-go-related gene (hERG) potassium channel, sequence (Q12809 whole entry, looked up): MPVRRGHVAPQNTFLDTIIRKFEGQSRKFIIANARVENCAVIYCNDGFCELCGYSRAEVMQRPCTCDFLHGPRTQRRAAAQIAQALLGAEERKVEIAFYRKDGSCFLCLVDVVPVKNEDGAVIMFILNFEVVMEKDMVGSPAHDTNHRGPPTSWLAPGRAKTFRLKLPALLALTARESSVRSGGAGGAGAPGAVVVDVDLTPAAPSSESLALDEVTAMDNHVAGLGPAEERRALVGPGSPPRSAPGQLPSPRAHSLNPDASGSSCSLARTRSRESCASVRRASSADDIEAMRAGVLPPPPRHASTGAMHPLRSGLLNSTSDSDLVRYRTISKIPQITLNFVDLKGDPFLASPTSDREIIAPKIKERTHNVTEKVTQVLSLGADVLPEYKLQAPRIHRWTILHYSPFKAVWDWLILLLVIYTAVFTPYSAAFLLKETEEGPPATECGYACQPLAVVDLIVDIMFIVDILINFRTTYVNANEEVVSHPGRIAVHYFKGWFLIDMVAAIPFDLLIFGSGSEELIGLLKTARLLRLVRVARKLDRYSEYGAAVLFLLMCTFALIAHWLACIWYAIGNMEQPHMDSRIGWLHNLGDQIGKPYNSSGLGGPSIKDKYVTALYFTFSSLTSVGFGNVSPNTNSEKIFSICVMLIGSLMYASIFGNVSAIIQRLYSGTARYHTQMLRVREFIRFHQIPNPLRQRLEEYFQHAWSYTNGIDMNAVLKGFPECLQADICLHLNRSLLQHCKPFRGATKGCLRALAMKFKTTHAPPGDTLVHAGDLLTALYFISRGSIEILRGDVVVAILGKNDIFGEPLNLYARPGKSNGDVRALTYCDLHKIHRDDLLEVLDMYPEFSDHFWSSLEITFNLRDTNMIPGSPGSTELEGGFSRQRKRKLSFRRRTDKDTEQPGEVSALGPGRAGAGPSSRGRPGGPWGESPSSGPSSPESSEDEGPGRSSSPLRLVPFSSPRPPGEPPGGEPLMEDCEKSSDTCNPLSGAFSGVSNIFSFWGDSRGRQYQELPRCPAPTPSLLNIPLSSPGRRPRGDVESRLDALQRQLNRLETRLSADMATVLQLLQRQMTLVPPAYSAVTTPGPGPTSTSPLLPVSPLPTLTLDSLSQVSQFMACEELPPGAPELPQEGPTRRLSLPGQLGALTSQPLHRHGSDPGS
row,Compound,"hERG current change (%, negative = inhibition) at 10uM"
1,Cc1oc(-c2cccc(Cl)c2)nc1CS(=O)(=O)CC(=O)NC1CCCC1,6.45%
2,CCOC(=O)C1(CCOc2ccccc2)CCN(C(=O)c2cncs2)CC1,-70.7%
3,O=C(Nc1ccc(Cl)cc1)N1CCOCC1,13.8%
4,COc1cc2nc(Nc3ccc(C)c(Cl)c3)nc(N)c2cc1OC.Cl,4.1%
5,COc1ccc2[nH]c3c(c2c1)CCNC3=O,7.33%
6,COc1ccc(CNC(=O)CCCn2ccc3cc(S(=O)(=O)N4CCCC4)ccc32)cc1,-52%
7,COc1ccc(C(=O)N2CCN(C(=O)c3ccncc3)CC2)cc1,12.4%
8,CC(C(=O)NCc1cccnc1)N1C(=O)c2ccccc2C1=O (stereo not shown),17.4%
9,O=C(/C=C/c1cccc([N+](=O)[O-])c1)NCc1cccnc1,-14%
10,Cc1cc(OCc2cc(C(=O)N(C)Cc3nonc3C)no2)cc(C)c1Cl,11.8%
11,O=C(c1ccc2c(c1)OCO2)C1CCCN(Cc2c(F)ccc(F)c2F)C1 (stereo not shown),-15.8%
12,Cl.NS(=O)(=O)c1ccc(CCNCc2ccccc2OCc2ccc(Cl)cc2)cc1,-73.1%
13,CCCCNC(=S)NNC(=O)c1ccc2c(c1)OCO2,5.46%
14,OC(COc1ccc2c(c1)CCC2)CN1CCN(c2ccccc2F)CC1 (stereo not shown),-14.6%
15,COc1ccc(-c2nnc(N3CCCCC3)c3ccccc23)cc1,-47.3%
16,O=[N+]([O-])c1cccc(/C=N/NC2CCS(=O)(=O)C2)c1 (stereo not shown),11.9%
17,NC(=O)c1coc(-c2ccccc2)n1,12.9%
18,O=C(CN1CCN(S(=O)(=O)c2ccc(F)cc2)CC1)Nc1ccc(Cl)c(C(F)(F)F)c1,9.48%
19,COc1ccc(/C=N/NC(=O)CCCC(=O)NC2CCCCC2)cc1,5.06%
20,CCOc1ccccc1CNC(=O)c1ccc2nc(N3CCOCC3)sc2c1,-47.5%
21,Cc1ccc(N=C2NC(=O)C(CO)(CO)S2)cc1,16.1%
22,CC1CC(C)CN(S(=O)(=O)c2cccc(C(=O)N3CCN(c4ccc(F)cc4)CC3)c2)C1 (stereo not shown),-51.9%
23,Cc1cccc(NC(=O)Nc2ccc(Cl)c(Cl)c2)n1,9.38%

row,Compound,"hERG current change (%, negative = inhibition) at 10uM"
1,CSCCCNC(=O)c1ccc(OC2CCN(C(=O)c3cccnc3)CC2)cc1,-11.4%
2,Cc1cc(C(=O)NC2CCN(Cc3ccccc3)CC2)n[nH]1,-19.8%
3,CC(C)Oc1ccc(S(=O)(=O)N2CCOCC2)cc1NC(=O)C1CCCCC1,-19.6%
4,COc1ccc(CCNCc2ccc(SC)cc2)cc1,-73.2%
5,O=c1[nH]c(C2CC2)nc2sc3c(c12)CCCC3,15.8%
6,COc1cc(C)c(-c2nc(CN3C[C@@H]4C[C@@H](C3)c3cccc(=O)n3C4)c(C)o2)cc1C,-57.6%
7,CC(CN1CCCCC1)OC(=O)C(C)(c1ccccc1)c1ccccc1.Cl (stereo not shown),-52.3%
8,C/C(N)=C(/C#N)C(=O)COC(=O)c1ccccc1O,-0.192%
9,Nc1nc(SCc2nc3scc(-c4cccs4)c3c(=O)[nH]2)n[nH]1,18.9%
10,Cc1ccc(CNCC(O)(c2ccccc2)c2ccccc2)cc1,-33%
11,COc1ccc(Oc2nnc(-c3ccc(C)cc3)c3ccccc23)cc1,5.64%
12,CCn1c(CCNC(=O)c2ccc(F)cc2)nc2ccccc21,-33.9%
13,CCCCc1c(O)c2ccccc2[nH]c1=O,0.685%
14,COc1cccc(C(=O)NC2CC(C)(C)Cc3c2cnn3-c2cccc(F)c2)c1OC (stereo not shown),-52.3%
15,CN(C(=O)C1CCC(=O)N(CCc2ccc(Cl)cc2)C1)C1CCOCC1 (stereo not shown),10.7%
16,COc1cc(/C=C(\C#N)C(=O)NCC2CCCO2)ccc1OCC(N)=O (stereo not shown),28.7%
17,CCCCCCNS(=O)(=O)c1ccc(OC)c(OC)c1,-11%
18,O=C(O)c1ccccc1OC(=O)C12CC3CC(CC(C3)C1)C2,18.1%
19,CCCn1c(N2CCN(Cc3ccc(Cl)cc3)CC2)nc2ccccc21.Cl,-69.8%
20,CCOC(=O)C1CCN(c2nc(-c3ccc(C)cc3)nc3ccccc23)CC1,15.4%
21,CC(=O)O[C@@H]1C[C@H]2C(C)(C)C(=O)C=C[C@]2(C)[C@H]2CC[C@@]3(C)[C@H](c4ccoc4)OC(=O)[C@H]4O[C@]43[C@@]21C,-43.1%
22,Cc1ccccc1CN1CCN(C/C=C/c2ccccc2)CC1,8.81%
23,C=CCn1c(SCc2ccc(C(=O)Nc3ccccc3)cc2)nnc1-c1ccccc1,-5.06%

row,Compound,"hERG current change (%, negative = inhibition) at 10uM"
1,CCOC(=O)N1CCN(Cc2nc3ccc([N+](=O)[O-])cc3c(=O)n2-c2ccc(OC)cc2OC)CC1,-46.1%
2,Cn1c(=O)cc(OCC(=O)NCCCN2CCN(c3cccc(Cl)c3)CC2)c2ccccc21,-50.8%
3,CCOC(=O)c1ccc(NC(=S)NCc2ccco2)cc1,-11.1%
4,O=C(c1cccs1)N1CCN(c2ccccc2)CC1,-0.00412%
5,N#Cc1cnc(SCC(=O)N2CCCC2)nc1N,13.1%
6,Cc1ccc(CN2CCN(Cc3cnn(-c4ccc(F)cc4)c3)CC2CCO)o1 (stereo not shown),-56.1%
7,CCCCOc1ccc(NC(=O)CSc2nnnn2C)cc1,-2.43%
8,Cc1ccc(S(=O)(=O)NNC(=O)C2COc3ccccc3O2)cc1C (stereo not shown),15.2%
9,CC(=O)Nc1ccc(Nc2ccc3c4c(cc(=O)n3C)-c3ccccc3C(=O)c24)cc1,9.74%
10,CN1CCC(N(C)C(=O)c2ccccc2Nc2ccc(SC(F)F)cc2)CC1,-62.2%
11,COc1ccccc1Oc1cc(F)nc(N)n1,5.82%
12,CCOc1ccc(-n2c(=O)cc(N3CCN(c4ccc(F)cc4)CC3)[nH]c2=O)cc1,9.15%
13,N#Cc1ccccc1Sc1ccccc1C(=O)NCC(c1ccco1)N1CCCCC1 (stereo not shown),-19%
14,OC1(c2ccc(F)cc2)CSC(=Nc2cccnc2)N1Cc1ccco1 (stereo not shown),-14.2%
15,CCOc1ccc(NC(=O)CN2CCN(CC(=O)Nc3ccc(F)c(F)c3)CC2)cc1,-78.3%
16,CN(C)CCNc1nc2sc3c(c2c(=O)n1-c1ccc(F)cc1)CCCCC3,-33.3%
17,CCn1cnc2c1c(=O)n(CC(=O)Nc1ccc(C(N)=O)cc1)c(=O)n2Cc1ccccc1,13.8%
18,COc1ccc(-n2cc(-c3ccc(OC)c(OC)c3)[nH]c2=S)cc1,6.1%
19,C#CCNC(=O)C1=C[C@@H](c2coc3ccccc3c2=O)C[C@@H](OCCCCO)O1,1.71%
20,CC(C)CCOP(=O)(c1ccc(N(C)C)cc1)C(O)c1ccc(C(C)C)cc1 (stereo not shown),11.7%
21,CC(CNC(=O)CCC(=O)N1CCOc2ccccc21)c1ccccc1 (stereo not shown),-9.84%
22,Cc1ccc(-n2c(SCC(=O)Nc3ccc(Cl)cc3)nc(O)cc2=O)cc1,9.08%
23,CC(C)(C)c1cc[n+](C2=C([O-])c3ccccc3C(=O)/C2=N\S(=O)(=O)c2cccs2)cc1,-44%

row,Compound,"hERG current change (%, negative = inhibition) at 10uM"
1,O=C1c2ccccc2C(=O)N1CNc1ccccc1,18.7%
2,Cc1nc(-n2nnc3cc(C)c(C)cc32)c2c3c(sc2n1)CCCC3,-1.48%
3,COc1cccc(N2C(=O)C3C(C2=O)C3(c2ccccc2)c2ccccc2)c1 (stereo not shown),-3.19%
4,CC(Oc1ccccc1F)C(=O)NC1CCS(=O)(=O)C1 (stereo not shown),11%
5,Cl.Clc1ccc(CN2C3=NCCN3c3ccccc32)cc1,-69.5%
6,COc1ccc(NC(=O)CN(C)C(=O)c2ccc(N3CCCC3)c([N+](=O)[O-])c2)cc1,-54%
7,CCN1CCN(c2nc3sc4c(c3c(=O)n2-c2ccc(OC)cc2)CCCCC4)CC1,-60.3%
8,CCN1CC(CN(C)Cc2nc(-c3cccs3)no2)CC1=O (stereo not shown),3.65%
9,OCCC1CN(Cc2nc(-c3ccccc3)cs2)CCN1CCc1ccccc1 (stereo not shown),-77.8%
10,O=C(Nc1ccc(F)cc1F)c1ccco1,2.94%
11,CC(C)(C)C(=O)Nc1sc2c(c1C#N)CCCCC2,2.28%
12,COc1ccc(C)cc1-n1nnnc1SCC(=O)NC1CC1,0.673%
13,O=C(CN(Cc1ccccc1)S(=O)(=O)c1ccccc1)N/N=C/c1ccc2c(c1)OCO2,8.28%
14,Cc1ccc(-c2c[n+](CC(=O)OCc3ccccc3)c3n2CCC3)cc1.[Br-],-56.3%
15,CCCCC(OC(=O)c1ccco1)C(=O)NCc1ccc(C)cc1 (stereo not shown),-0.428%
16,Cc1cc(=O)[nH]c(NN)n1,6.39%
17,Cc1ccc(/C=N/NC(=O)CSc2nc3nc(C)cc(C)n3n2)cc1,-19.3%
18,CCOC(=O)c1c(NC(=O)CSc2nnnn2-c2ccccc2)sc2c1CCC(C)C2 (stereo not shown),-5.66%
19,CCCn1c(CCC(=O)O)nc2cc(S(=O)(=O)N3CCCC3)ccc21,12.1%
20,O=C(CN(C1CCCCC1)S(=O)(=O)c1ccccc1)N1CCCC1,-59.3%
21,CCN1CCc2c(sc(NC(=O)c3ccc(S(=O)(=O)N4CCOCC4)cc3)c2C(N)=O)C1,-21.9%
22,Cc1nc2ccccn2c1C(=O)N/N=C/c1ccccc1[N+](=O)[O-],2.26%

# Reference: PMC4336329 (PLoS ONE, 2015)
